Test results as given in PubChem BioAssay (EPA / NIEHS).
Results filed as inconclusive are left out. Active and inactive are the calls of the source. The calls were made as follows, unless noted: active = hit-call score of the fitted dose curve at least 0.9, where 1 is the maximum; inactive = score below 0.9.

Key:
[1] = biological target: Paired box protein Pax-6 (Homo sapiens) (UniProt P26367); experiment: ATG_Pax6_CIS: Attagene CIS-FACTORIAL HepG2 Assay for human Paired Box 6 (PAX6) (AID 2282956); details: HepG2 CIS-FACTORIAL PAX6 reporter transcription, RNA readout; actives raise or lower the signal
Method in brief: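 After twenty-four hours of chemical exposure, transfected HepG2 cells are harvested for RNA. Cis-promoter reporter transcripts are amplified, fluorescently labelled and sized by capillary electrophoresis, with gain and loss of signal scored against DMSO.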

[2] = ATG_PPRE_CIS: Attagene CIS-FACTORIAL HepG2 Assay for human Peroxisome Proliferator-activated Response Element (PPRE) (AID 2282958); details: HepG2 PPRE cis-element reporter, Attagene transcription factor profiling; actives raise or lower the signal
Method in brief: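 PPRE activity in HepG2: transient cis-reporter transfection, 24 h compound incubation, reporter mRNA by RT-PCR and CE fluorescence; gain/loss fitted against DMSO.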

[3] = ATG_RORE_CIS: Attagene CIS-FACTORIAL HepG2 Assay for human RAR-related Orphan Receptor Element (RORE) (AID 2282959); details: HepG2 Attagene cis-factorial RORE reporter, mRNA; actives raise or lower the signal
Method in brief: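 A 24-hour exposure of transfected HepG2 hepatoma cells precedes RNA isolation and reporter RT-PCR. Labeled products are digested with HpaI and resolved by capillary electrophoresis, with gain or loss of signal scored relative to DMSO.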

[4] = ATG_Sox_CIS: Attagene CIS-FACTORIAL HepG2 Assay for human SRY-box transcription factor (SOX) (AID 2282960); details: HepG2 Attagene cis-factorial SOX reporter, mRNA; actives raise or lower the signal
Method in brief: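 HepG2, cis reporter units, 24 h exposure. Reporter mRNA: RT-PCR → FAM labelling → HpaI → CE fluorescence. Bidirectional fit vs DMSO.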

[5] = biological target: Transcription factor Sp1 (Homo sapiens) (UniProt P08047); experiment: ATG_Sp1_CIS: Attagene CIS-FACTORIAL HepG2 Assay for human Specificity Protein 1 (Sp1) (AID 2282961); details: HepG2 Sp1 cis-reporter transcription, actives raise or lower the signal
Method in brief: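 Liver-derived HepG2 cells, cis-element reporter library, 24 h treatment; RNA isolated, cDNA amplified with reporter-specific primers, FAM-labeled fragments sized on capillary analyzer. DMSO baseline, bidirectional curve fit.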

[6] = ATG_SREBP_CIS: Attagene CIS-FACTORIAL HepG2 Assay for human Sterol Regulatory Element Binding (SREBP) (AID 2282962); details: HepG2 Attagene cis-factorial SREBP reporter, mRNA; actives raise or lower the signal
Method in brief: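 Twenty-four hours after chemical dosing of transfected HepG2 cultures, reporter RNA was converted to cDNA, amplified, end-labelled with 6-FAM and resolved by capillary electrophoresis. Responses were fitted relative to DMSO.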

[7] = biological target: Signal transducer and activator of transcription 3 (Homo sapiens) (UniProt P40763); experiment: ATG_STAT3_CIS: Attagene CIS-FACTORIAL HepG2 Assay for human Signal Transducer and Activator of Transcription 3 (STAT3) (AID 2282963); details: HepG2, Attagene cis-factorial STAT3 reporter transcription; actives raise or lower the signal
Method in brief: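 HepG2 cells transiently transfected with cis-element-driven multiple reporter transcription units; after 24 h chemical exposure, reporter mRNA measured by RT-PCR, 6-FAM primer-extension labelling, HpaI digestion and capillary electrophoresis. Bidirectional fitting versus DMSO baseline.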

[8] = ATG_TA_CIS: Attagene CIS-FACTORIAL HepG2 Assay for human TA Basal Promoter (AID 2282964); details: HepG2 Attagene CIS-factorial TA basal promoter reporter; actives raise or lower the signal
Method in brief: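 Background internal-marker endpoint from a 52-component HepG2 cis-reporter panel. Cells treated 24 h; reporter transcripts quantified via RT-PCR and CE fluorescence against DMSO baseline.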

[9] = ATG_TCF_b_cat_CIS: Attagene CIS-FACTORIAL HepG2 Assay for human T-Cell-Factor with beta-catenin (TCF/b-cat) (AID 2282965); details: HepG2 TCF/beta-catenin cis-reporter transcription, actives raise or lower the signal
Method in brief: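 In this cis-format system, transfected HepG2 cells report endogenous transcription factor activity. Readout after 24 h exposure is reporter transcript abundance from RT-PCR and capillary electrophoresis, analysed for gain or loss of signal versus DMSO.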

[10] = ATG_TAL_CIS: Attagene CIS-FACTORIAL HepG2 Assay for human TAL Basal Promoter (AID 2282966); details: HepG2 Attagene cis-factorial TAL promoter reporter; actives raise or lower the signal;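 also: background control endpoint measuring basal TAL promoter reporter mRNA not a specific factor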
Method in brief: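 RT-PCR plus capillary electrophoresis quantifies reporter mRNA induction in transiently transfected HepG2 cells after 24 h chemical treatment. DMSO serves as negative control and baseline for bidirectional fitting.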

[11] = ATG_TGFb_CIS: Attagene CIS-FACTORIAL HepG2 Assay for human Transforming Growth Factor (TGF) (AID 2282967); details: HepG2 Attagene CIS TGFb reporter, mRNA transcription; actives raise or lower the signal
Method in brief: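 Liver HepG2 line, cis-factorial reporter panel, 24 h dosing. Quantitation: RT-PCR products labeled with 6-FAM, cut with HpaI, resolved by capillary electrophoresis; DMSO-referenced bidirectional analysis.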

[12] = biological target: X-box-binding protein 1 (Homo sapiens) (UniProt P17861); experiment: ATG_Xbp1_CIS: Attagene CIS-FACTORIAL HepG2 Assay for human X-box Binding Protein 1 (XBP1) (AID 2282972); details: HepG2 XBP1 cis-element reporter, Attagene multiplex; actives raise or lower the signal
Method in brief: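 After a 24-hour chemical exposure of HepG2 cells carrying cis-regulated reporters, reporter mRNA levels are assessed. Quantification uses RT-PCR, 6-FAM labelling and capillary electrophoresis. Gain- or loss-of-signal is fitted against DMSO.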

[13] = biological target: Glucocorticoid receptor (Homo sapiens) (UniProt P04150); experiment: ATG_GR_TRANS: Attagene TRANS-FACTORIAL HepG2 Assay for human Glucocorticoid Receptor (GR) (AID 2282978; active = hit-call score of the fitted dose curve at least 0.9, where 1 is the maximum;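 also: activators score as hits since higher reporter transcript over DMSO is fitted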); details: HepG2 Attagene TRANS GR reporter, mRNA transcription
Method in brief: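 After 24 h incubation with test chemical, transfected HepG2 cells were lysed for RNA; reporter cDNA was amplified, FAM-labelled, HpaI-digested and sized on a capillary analyser. Signal gain relative to DMSO was scored.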

[14] = ATG_PXRE_CIS: Attagene CIS-FACTORIAL HepG2 Assay for human Pregnane X Receptor Element (PXRE) (AID 2282957); details: HepG2 Attagene CIS-FACTORIAL PXRE reporter, mRNA; actives raise or lower the signal
Method in brief: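 Cells: HepG2, transiently transfected reporter units under cis promoter control. Exposure: 24 h. Detection: reporter mRNA via RT-PCR/CE fluorescence; bidirectional fitting, DMSO-referenced.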

[15] = ATG_VDRE_CIS: Attagene CIS-FACTORIAL HepG2 Assay for human Vitamin D Receptor Element (VDRE) (AID 2282968); details: HepG2 VDRE cis-reporter transcription, actives raise or lower the signal
Method in brief: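 HepG2 cells transiently transfected with cis-element reporter units, dosed 24 h; reporter mRNA measured by RT-PCR, 6-FAM labeling, HpaI digestion and capillary electrophoresis. Activity fitted bidirectionally against DMSO baseline.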

[16] = ATG_M_19_TRANS: Attagene TRANS-FACTORIAL HepG2 Assay for M19 Transcription Factor (Internal Marker) (AID 2282974; active = hit-call score of the fitted dose curve at least 0.9, where 1 is the maximum); details: HepG2 Attagene TRANS-FACTORIAL M19 internal marker reporter
Method in brief: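 Transfected HepG2 (GAL4-UAS MRTUs), 24 h compound, TriZol RNA, DNase-treated RT, reporter PCR, FAM label, HpaI digest, CE fluorescence; gain vs DMSO.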

[17] = ATG_GAL4_TRANS: Attagene TRANS-FACTORIAL HepG2 Assay for GAL4 (Internal Marker) (AID 2282976; active = hit-call score of the fitted dose curve at least 0.9, where 1 is the maximum); details: HepG2 Attagene TRANS GAL4 internal marker reporter
Method in brief: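 In transfected human HepG2 liver cells dosed 24 h, GAL4 reporter mRNA serves as a baseline marker. Detection by RT-PCR with fluorescent capillary electrophoresis, activity fitted upward relative to DMSO.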

Measured: AC50

Glucocorticoid receptor (Homo sapiens), sequence (P04150 whole entry, looked up): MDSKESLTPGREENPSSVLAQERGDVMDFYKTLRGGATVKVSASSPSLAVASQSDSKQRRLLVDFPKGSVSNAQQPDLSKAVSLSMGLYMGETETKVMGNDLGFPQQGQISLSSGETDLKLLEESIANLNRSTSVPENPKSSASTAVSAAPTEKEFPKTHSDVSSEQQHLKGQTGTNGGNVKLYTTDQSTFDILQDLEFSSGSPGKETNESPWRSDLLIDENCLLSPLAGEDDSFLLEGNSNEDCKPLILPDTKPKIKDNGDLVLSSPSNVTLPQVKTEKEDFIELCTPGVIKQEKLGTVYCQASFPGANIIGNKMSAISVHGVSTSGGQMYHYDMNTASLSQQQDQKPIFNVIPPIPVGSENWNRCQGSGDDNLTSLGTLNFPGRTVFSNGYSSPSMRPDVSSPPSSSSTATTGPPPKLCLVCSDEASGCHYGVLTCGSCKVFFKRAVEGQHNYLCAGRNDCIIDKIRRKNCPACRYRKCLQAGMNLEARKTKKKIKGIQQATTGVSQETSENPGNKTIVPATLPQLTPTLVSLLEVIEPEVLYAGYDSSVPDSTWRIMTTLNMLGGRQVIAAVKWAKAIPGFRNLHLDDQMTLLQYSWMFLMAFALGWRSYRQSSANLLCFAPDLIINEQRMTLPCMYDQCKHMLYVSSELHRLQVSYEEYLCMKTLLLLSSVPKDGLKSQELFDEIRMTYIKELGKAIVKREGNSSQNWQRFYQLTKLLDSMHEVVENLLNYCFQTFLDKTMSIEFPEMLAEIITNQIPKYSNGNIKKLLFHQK
Signal transducer and activator of transcription 3 (Homo sapiens), sequence (P40763 whole entry, looked up): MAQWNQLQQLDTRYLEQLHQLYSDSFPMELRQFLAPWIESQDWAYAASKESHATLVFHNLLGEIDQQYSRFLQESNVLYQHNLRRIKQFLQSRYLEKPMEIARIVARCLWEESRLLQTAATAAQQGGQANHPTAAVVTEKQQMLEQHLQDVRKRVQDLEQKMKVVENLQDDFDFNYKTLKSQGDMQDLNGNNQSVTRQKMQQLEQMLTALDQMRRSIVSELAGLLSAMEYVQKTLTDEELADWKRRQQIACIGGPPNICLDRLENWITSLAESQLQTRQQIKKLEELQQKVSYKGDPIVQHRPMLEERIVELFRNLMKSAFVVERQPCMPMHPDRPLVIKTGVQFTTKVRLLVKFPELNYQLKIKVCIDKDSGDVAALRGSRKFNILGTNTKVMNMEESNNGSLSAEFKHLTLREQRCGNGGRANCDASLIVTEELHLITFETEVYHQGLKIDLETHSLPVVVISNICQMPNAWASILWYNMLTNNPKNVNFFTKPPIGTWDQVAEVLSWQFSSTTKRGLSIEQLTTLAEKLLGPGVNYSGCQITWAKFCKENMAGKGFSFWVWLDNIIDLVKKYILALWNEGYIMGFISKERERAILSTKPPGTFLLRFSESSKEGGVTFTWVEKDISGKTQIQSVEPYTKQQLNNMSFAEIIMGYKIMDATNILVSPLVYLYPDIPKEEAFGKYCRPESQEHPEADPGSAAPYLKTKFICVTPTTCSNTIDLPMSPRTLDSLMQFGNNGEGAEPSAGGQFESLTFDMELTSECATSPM
Paired box protein Pax-6 (Homo sapiens), sequence (P26367 whole entry, looked up): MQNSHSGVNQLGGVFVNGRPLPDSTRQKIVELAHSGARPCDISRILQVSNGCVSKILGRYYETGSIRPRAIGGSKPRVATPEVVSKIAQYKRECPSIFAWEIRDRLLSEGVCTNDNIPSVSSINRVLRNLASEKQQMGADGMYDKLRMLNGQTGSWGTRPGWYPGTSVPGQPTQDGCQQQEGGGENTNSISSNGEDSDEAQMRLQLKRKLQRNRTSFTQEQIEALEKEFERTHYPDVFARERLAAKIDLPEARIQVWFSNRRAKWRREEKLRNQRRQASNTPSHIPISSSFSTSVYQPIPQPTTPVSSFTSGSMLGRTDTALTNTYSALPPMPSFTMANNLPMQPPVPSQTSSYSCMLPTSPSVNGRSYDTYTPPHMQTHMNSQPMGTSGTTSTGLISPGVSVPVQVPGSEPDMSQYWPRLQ
X-box-binding protein 1 (Homo sapiens), sequence (P17861 whole entry, looked up): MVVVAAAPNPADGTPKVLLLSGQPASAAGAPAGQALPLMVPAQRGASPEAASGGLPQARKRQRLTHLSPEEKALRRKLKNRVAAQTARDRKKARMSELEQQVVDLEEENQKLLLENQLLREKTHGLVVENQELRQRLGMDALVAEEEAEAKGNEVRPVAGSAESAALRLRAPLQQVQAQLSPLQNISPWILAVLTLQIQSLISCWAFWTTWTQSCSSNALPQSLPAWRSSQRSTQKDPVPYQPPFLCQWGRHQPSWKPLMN
Transcription factor Sp1 (Homo sapiens), sequence (P08047 whole entry, looked up, the tested form may be a part): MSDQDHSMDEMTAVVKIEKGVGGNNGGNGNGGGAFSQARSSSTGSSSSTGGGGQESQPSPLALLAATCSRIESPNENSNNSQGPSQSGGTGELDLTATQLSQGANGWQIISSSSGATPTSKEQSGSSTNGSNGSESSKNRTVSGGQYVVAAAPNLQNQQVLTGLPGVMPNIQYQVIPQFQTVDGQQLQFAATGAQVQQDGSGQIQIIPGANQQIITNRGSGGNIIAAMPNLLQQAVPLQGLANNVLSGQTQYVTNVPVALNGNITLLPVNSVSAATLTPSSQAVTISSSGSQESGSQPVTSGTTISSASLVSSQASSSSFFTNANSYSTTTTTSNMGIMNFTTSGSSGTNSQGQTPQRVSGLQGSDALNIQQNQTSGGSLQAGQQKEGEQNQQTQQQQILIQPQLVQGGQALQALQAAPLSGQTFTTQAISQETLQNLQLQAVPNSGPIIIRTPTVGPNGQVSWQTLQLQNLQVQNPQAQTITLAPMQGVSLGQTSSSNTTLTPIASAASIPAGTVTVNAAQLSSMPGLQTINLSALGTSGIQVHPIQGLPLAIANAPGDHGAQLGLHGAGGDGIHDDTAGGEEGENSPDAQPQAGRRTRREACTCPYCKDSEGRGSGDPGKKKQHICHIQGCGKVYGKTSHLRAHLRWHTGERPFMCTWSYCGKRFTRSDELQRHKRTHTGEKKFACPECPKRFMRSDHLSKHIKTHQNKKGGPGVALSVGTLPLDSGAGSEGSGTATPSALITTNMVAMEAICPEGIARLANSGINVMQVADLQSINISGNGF

Cc1c(OCC(F)(F)F)ccnc1CS(=O)c1nc2ccccc2[nH]1 (configuration not stated)
inactive: [2] | [4] | [5] | [6] | [7] | [10] | [11] | [12] | [13]
active: [1] 43.5 µM | [3] 19.8 µM | [8] 37.3 µM | [9] 57.7 µM

CCCC(C)C(O)CC (configuration not stated)
inactive: [1] | [14] | [3] | [4] | [6] | [7] | [8] | [9] | [10] | [11] | [15] | [12] | [16] | [17] | [13]

COc1cc(Cl)c(OC)cc1N
active: [14] 62.4 µM
inactive: [1] | [4] | [5] | [6] | [7] | [8] | [10] | [11] | [15] | [12] | [16] | [17] | [13]
